Measured values taken from PubChem BioAssay (Tox21).
Values joined by “and” are separate entries in the source; they are usually repeats but may differ in a detail not shown here. Equal entries are not always repeated. Records with an inconclusive call do not appear. A call without a number means that no potency is given here. Values without a mark were called inactive. Active and inactive are the calls of the source. Calls come from the whole dose curve; as a rule, active = well fitted cell-killing curve with a large enough effect in the repeat runs; inconclusive = weak or mixed curves; inactive = no such curve, though single readings can be large or run the other way.

Assay: qHTS assay to identify small molecule antagonists of the peroxisome proliferator-activated receptor delta (PPARd) signaling pathway - cell viability counter screen (AID 743213); note: nearly all actives have a fitted effect of over 50% in size
Conditions: PPARd-bla HEK293H viability, CellTiter-Glo luminescence, 17 h; series mostly up to 62 µM; viability change, negative = cytotoxic: at the top concentration
Text: U.S. Tox21 Program National Center for Advancing Translational Sciences [NCATS] NIH Chemical Genomics Center [NCGC] U.S. Environmental Protection Agency [EPA] National Institutes of Environmental Health Sciences [NIEHS] National Toxicology Program [NTP] U.S. Food and Drug Administration [FDA] Tox21 Assay Overview: The peroxisome proliferator-activated receptors (PPARs) are lipid-activated transcription factors of the nuclear receptor superfamily with three distinct subtypes namely PPAR alpha, PPAR delta (PPARd) and PPAR gamma. All these subtypes heterodimerizes with Retinoid X receptor (RXR) and have different physiological functions. […] To identify the compounds that inhibit PPAR-delta signaling, GeneBLAzer PPAR delta UAS-bla HEK293H cell line (Invitrogen, Carlsbad, CA, USA) containing a beta-lactamase reporter gene under the control of an Upstream Activator Sequence (UAS) was used to screen the Tox21 compound library. The cytotoxicity of the Tox21 compound library against the PPARd-bla cell line was tested in parallel by measuring the cell viability using CellTiter-Glo assay (Promega, Madison, WI) in the same wells.
Tox21 Assay Protocol Summary: PPARd-bla cells were dispensed at 3000 cells/5uL/well in 1536-well black wall/clear bottom plates using a Multidrop Combi (Thermo Fisher Scientific, Waltham, MA) dispenser. After the assay plates were incubated at 37 C and 5% CO2 for 5 h, 23 nL of compounds dissolved in DMSO, positive controls or DMSO only was transferred to the assay plate by a Pintool station (Kalypsys, San Diego, CA), followed by addition of 1ul L165041 (300 nM, final concentration in the wells). The assay plates were incubated at 37 C for 17 h, and then 1 uL of LiveBLAzerTM B/G FRET substrate was added using a Bioraptr Flying Reagent Dispenser (FRD) workstation (Beckman Coulter, Indianapolis, IN, USA). The assay plates were incubated at room temperature for 2 h and fluorescence intensity was measured by an Envision plate reader (PerkinElmer, Shelton, CT). For cell viability readout that measures cytotoxicity, 3 ul/well of CellTiter-Glo reagent was added into the assay plates using a Bioraptr FRD. After 30 min incubation at room temperature, the luminescence intensity in the plates was measured using a ViewLux plate reader (PerkinElmer).
Potency is the fitted concentration of half-maximal effect.

SMILES	Potency	viability change, negative = cytotoxic
[CH3][Sn]([Cl])([Cl])[Cl]	inactive	–
CC1=C(C(=O)Nc2ccccc2)SCCO1	inactive	–
CC(C)(c1ccc(OCC2CO2)cc1)c1ccc(OCC2CO2)cc1 (stereo not given)	–	7.4%
O=S(=O)(O)C(F)(F)C(F)(F)C(F)(F)C(F)(F)C(F)(F)C(F)(F)C(F)(F)C(F)(F)F	26.2 µM (active) and 43.6 µM (active)	–
COP(=S)(OC)SCn1nnc2ccccc2c1=O	inactive	–
Clc1ccccc1-c1nnc(-c2ccccc2Cl)nn1	–	-12.8%
COP(=S)(OC)Oc1ccc(Sc2ccc(OP(=S)(OC)OC)cc2)cc1	inactive	–
O=C(O)c1nn(Cc2ccc(Cl)cc2Cl)c2ccccc12	–	1.26%
CCCCCCCCCCCCCl	inactive	–
CCC[CH2][Sn]([Cl])([CH2]CCC)[CH2]CCC	778 nM (active) and 1.95 µM (active)	–
O=NN(c1ccccc1)c1ccccc1	inactive	–
CN(C)c1nc(=O)n(C2CCCCC2)c(=O)n1C	inactive	–
COP(=S)(OC)Oc1ccc(S(=O)(=O)N(C)C)cc1	inactive	–
COc1ccc(O)c(C(C)(C)C)c1	–	4.29%
O=C1CCCO1	–	-0.0414%
NN=C(N)N	–	20.1%
CCC[CH2][Sn]([Cl])([Cl])[CH2]CCC	556 nM (active) and 155 nM (active)	–
Nc1ccc2ccccc2c1	–	9.51%
N#CCCCCC#N	inactive	–
COC(=O)Nc1nc2ccccc2[nH]1	–	-15.7%

SMILES	Potency	viability change, negative = cytotoxic
CNC(=S)S	inactive	–
CC(C)Nc1ccc(Nc2ccccc2)cc1	43.6 µM (active)	–
CCCCC(C#N)(Cn1cncn1)c1ccc(Cl)cc1 (stereo not given)	–	-19.4%
C[C@]12CCC(=O)C=C1CC[C@@H]1[C@@H]2CC[C@@]2(C)[C@H]1CC[C@]2(C)O	inactive	–
CCCCOC(=O)COC(=O)c1ccccc1C(=O)OCCCC	inactive	–
O=[N+]([O-])c1ccc(Nc2ccccc2)cc1	–	2.59% [at 80.4 µM]
CCCCSP(=O)(SCCCC)SCCCC	–	0.915%
ClC(Cl)=C(Cl)C(Cl)=C(Cl)Cl	inactive	–
NC(=O)CN1CCCC1=O	inactive	–
OCCOCCO	inactive	–
CCCCOCC1CO1 (stereo not given)	–	7.67%
COc1ccc(C=O)cc1OC	inactive	–
CCN(CC)C(=O)C(C)Oc1cccc2ccccc12 (stereo not given)	inactive	–
CC(C)CON=O	–	-11.9% [at 28.9 µM]
CC(C)(c1ccccc1)c1ccc(O)c(C(C)(C)c2ccccc2)c1	34.3 µM (active) and 43.6 µM (active)	–
CC(C)COC(=O)c1ccccc1C(=O)OCC(C)C	inactive	–
Cc1cccc(N=Nc2ccc(N(C)C)cc2)c1	inactive	–
ClC(Cl)(Cl)Br	inactive	–
CS(=O)(=O)NC(=O)c1cc(Oc2ccc(C(F)(F)F)cc2Cl)ccc1[N+](=O)[O-]	inactive	–
O=C(O)CF	inactive	–
